Shown are actives, neighbours in structure and some others; about 8% of the full set was active somewhere.
SW480 rerep – inducers of DNA re-replication in SW480 colon cancer cells | hit rate 1.8% among 340,000 | AID 624297 | SW480 DNA re-replication, Hoechst DNA content imaging, 48 h | Potency, µM (titrated, usually from 46.1 µM), actives largely listed as activators; note: nearly all actives have a fitted effect of over 55% in size
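DNA re-replication was detected as more nuclei of elevated Hoechst intensity after 48 hr exposure to compound (23 nL pinned per well of 250 cells).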
MCF10A rereplic – inducers of DNA re-replication in MCF 10A breast cells; Potency, µM (top dose mostly 46.1 µM), actives largely listed as activators; MCF 10A DNA re-replication, Hoechst nuclear intensity, 48 h; hit rate 2.9% among 350,000; note: nearly all actives have a fitted effect of over 50% in size
HT1080 IDH1KD tx – kills HT-1080 cells with IDH1 knockdown. hit rate 2% among 360,000. Potency, µM (series often up to 46.1 µM), most hits filed as cytotoxic. HT-1080 IDH1 knockdown viability, ATP luminescence, 48 h
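After a 2 h attachment period, IDH1KD HT-1080 cells took pin-transferred compound for 48 h at 37 °C; ATP-based luminescence after 10 min room-temperature reagent incubation reported viability.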
KB-3-1 tox – KB-3-1 parental cell cytotoxicity. KB-3-1 viability, CellTiter-Glo ATP luminescence, 72 h. Potency, µM (highest dose often 46.1 µM), hits mostly cytotoxic. hit rate 1.4% among 400,000; note: nearly all actives have a fitted effect of over 60% in size
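Screening of KB-3-1 cells (DMEM, 10% FBS, phenol-red free) ran from lowest to highest compound concentration; after 72 h at 37 °C viability was read luminescently and curves fitted.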
HT1080-NT tox – kills 2HG-producing HT-1080-NT fibrosarcoma cells. HT-1080-NT fibrosarcoma viability, CellTiter-Glo ATP luminescence, 48 h. Potency, µM (top dose mostly 46.1 µM), usual class: cytotoxic. hit rate 1.6% among 360,000;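 note: NT is the 2HG producing partner of a matched IDH1 knockdown line; nearly all actives have a fitted effect of over 55% in size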
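Toxicity toward the 2HG-producing NT line was scored as %Activity, normalised to DMSO and no-cell wells, from CellTiter-Glo luminescence after 48 hours' treatment.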
KB-V1 cytotox – kills drug-selected multidrug resistant KB-V1 cells; AID 1347076; KB-V1 MDR cells viability, CellTiter-Glo, 72 h; Potency, µM (series often up to 46.1 µM), actives largely listed as cytotoxic; hit rate 3.4% among 400,000; note: nearly all actives have a fitted effect of over 60% in size
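Compound-treated KB-V1 multidrug-resistant cells, 72 h, 37 degrees C; viability by CellTiter-Glo. Fitted qHTS curves give the values.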
Each line names hits and unclear results; the compound was inactive in the other large screens. Calls come from the whole dose curve; as a rule, active = well fitted curve in the direction sought with a large enough effect; inconclusive = small, poorly fitted or top-dose-only effect, or another doubt; inactive = no such curve, though single readings can be large; an effect the other way counts as inactive or inconclusive.

Cc1ncsc1C(=O)N1N=C2/C(=C/c3ccccc3)CCCC2C1c1ccccc1 (stereo not given)	SW480 rerep inconclusive, KB-3-1 tox inconclusive, KB-V1 cytotox 20.6µM
Cc1ccc(NC(=O)c2c(C(F)(F)F)nn(C)c2SCc2ccc(Cl)cc2)cc1C	SW480 rerep inconclusive, MCF10A rereplic inconclusive, HT1080 IDH1KD tx inconclusive, KB-3-1 tox inconclusive, HT1080-NT tox inconclusive, KB-V1 cytotox 8.2µM
COc1cccc(/C=N/NC(=O)CSc2nnc(C)n2-c2ccccc2)c1O	SW480 rerep inconclusive, MCF10A rereplic inconclusive, HT1080 IDH1KD tx 13µM, KB-3-1 tox inconclusive, HT1080-NT tox inconclusive
Cc1ccc(S(=O)(=O)CCC(=O)Nc2cccc(S(=O)(=O)N3CCCCCC3)c2)cc1	KB-3-1 tox inconclusive, KB-V1 cytotox 9.2µM
Cc1ccc(CN(C(=O)c2ccccc2F)c2ccccn2)o1	none (no result: SW480 rerep, MCF10A rereplic, HT1080 IDH1KD tx, HT1080-NT tox)
COc1ccc(N(CC(=O)NC2CCCC2)C(=O)Cn2nnc(-c3ccc(C)cc3)n2)cc1OC	KB-V1 cytotox 13µM
Cc1c(C(=O)N/N=C/c2c(O)ccc3ccccc23)nnn1-c1nonc1N	SW480 rerep 0.731µM, HT1080 IDH1KD tx 0.581µM, KB-3-1 tox inconclusive, HT1080-NT tox inconclusive
C/C(CC(=O)NC12CC3CC(CC(C3)C1)C2)=N\NC(=O)c1ccc(F)cc1	none
CCOc1ccc(C(O)(CCC(C)C)C(CN2CCOCC2)c2ccccc2)cc1 (stereo not given)	SW480 rerep 23.1µM, MCF10A rereplic inconclusive, HT1080 IDH1KD tx 18.4µM, HT1080-NT tox inconclusive, KB-V1 cytotox inconclusive
NC(=O)COC(=O)c1c2c(nc3ccccc13)CCCC2	none
COc1ccc(Cl)cc1S(=O)(=O)N1CCN(Cc2cccc(F)c2)CC1	none (no result: SW480 rerep, MCF10A rereplic, HT1080 IDH1KD tx, HT1080-NT tox)
CC(NC(=O)CCl)c1ccc(Cl)c(Cl)c1 (stereo not given)	SW480 rerep inconclusive, MCF10A rereplic inconclusive, HT1080 IDH1KD tx 16.4µM, KB-3-1 tox inconclusive, HT1080-NT tox inconclusive
Cc1ccc(Nc2c(-c3cccs3)nc3nc(C)cc(C)n23)cc1	none (no result: SW480 rerep, MCF10A rereplic, HT1080 IDH1KD tx, HT1080-NT tox)
CC1(c2ccc(OCC#N)cc2)C=C(c2ccc(OCC#N)cc2)n2nc(C(F)(F)F)nc2N1 (stereo not given)	SW480 rerep inconclusive, MCF10A rereplic 18.4µM, HT1080 IDH1KD tx inconclusive, KB-3-1 tox inconclusive, KB-V1 cytotox inconclusive
O=C(CC(C(=O)O)n1ccnc1)c1ccc(Cl)cc1 (stereo not given)	none (no result: SW480 rerep, MCF10A rereplic, HT1080 IDH1KD tx, HT1080-NT tox)
CCOC(=O)c1c(Oc2ccc(OC)cc2)nnc(-c2ccccc2)c1-c1ccccc1	none (no result: SW480 rerep, MCF10A rereplic, HT1080 IDH1KD tx, HT1080-NT tox)
Cc1nc2ccc(S(=O)(=O)Nc3cc(-c4nc5cccnc5s4)ccc3C)cc2s1	SW480 rerep 23.1µM, MCF10A rereplic 0.82µM, HT1080 IDH1KD tx inconclusive, KB-3-1 tox inconclusive, HT1080-NT tox inconclusive, KB-V1 cytotox inconclusive
Cn1c(CCNC(=O)c2ccco2)nc2cc(NC(=O)COc3ccc(Cl)cc3)ccc21	none (no result: SW480 rerep, MCF10A rereplic, HT1080 IDH1KD tx, HT1080-NT tox)
Cc1ccc(-c2nnc3ccc(SCC(=O)NCc4ccco4)nn23)cc1	KB-V1 cytotox inconclusive
COc1cc(/C=C/c2cccc[n+]2C)ccc1OCC(=O)Nc1cccc(Cl)c1	KB-3-1 tox inconclusive, KB-V1 cytotox inconclusive
Cc1[nH]c2ccccc2c1C(=O)CN(C)c1ccccc1	KB-3-1 tox inconclusive (no result: SW480 rerep, MCF10A rereplic, HT1080 IDH1KD tx, HT1080-NT tox)
Oc1ccc(/C=N/Nc2nc(-c3ccc(Cl)cc3)cc(C(F)(F)F)n2)cc1	SW480 rerep inconclusive, MCF10A rereplic inconclusive, HT1080 IDH1KD tx 16.4µM, KB-3-1 tox inconclusive, HT1080-NT tox inconclusive, KB-V1 cytotox inconclusive
Cc1ccc(C(=O)c2cc([N+](=O)[O-])ccc2N2CCOCC2)c(C)c1	SW480 rerep 0.13µM, MCF10A rereplic 0.92µM, HT1080 IDH1KD tx inconclusive, KB-3-1 tox 1.03µM, HT1080-NT tox inconclusive, KB-V1 cytotox 0.581µM
Cc1ccc(NC(=O)C2CCCN(c3ncnc4c3nc3n4CCCCC3)C2)nc1 (stereo not given)	none
Cc1ccc(C(=O)c2cc([N+](=O)[O-])ccc2N2CCCCC2)cc1C	SW480 rerep 1.84µM, MCF10A rereplic inconclusive, HT1080 IDH1KD tx 1.46µM, KB-3-1 tox 2.91µM, HT1080-NT tox 1.64µM, KB-V1 cytotox 5.8µM
Cc1csc(NC(=O)c2ccc(S(=O)(=O)N3CCCC3)cc2)n1	none
COc1ccccc1CNc1nc(NCC2CC2)nc2ccsc12	HT1080 IDH1KD tx 14.6µM, KB-3-1 tox inconclusive, HT1080-NT tox inconclusive (no result: SW480 rerep, MCF10A rereplic)
Cc1cccc(NC(=O)C(=O)NCC(c2cccnc2)N2CCc3ccccc32)c1C (stereo not given)	none (no result: SW480 rerep, MCF10A rereplic, HT1080 IDH1KD tx, HT1080-NT tox)
Clc1ccc(C2=Nn3c(nnc3-c3n[nH]c4c3CCC4)SC2)cc1	SW480 rerep 6.51µM, MCF10A rereplic inconclusive, HT1080 IDH1KD tx 5.8µM, KB-3-1 tox 3.66µM, HT1080-NT tox 5.8µM, KB-V1 cytotox 3.66µM
Nc1nc(=S)c2ncn(C3OC(CO)C(O)C3O)c2[nH]1 (stereo not given)	MCF10A rereplic inconclusive, HT1080 IDH1KD tx 21µM, KB-3-1 tox 5.8µM, HT1080-NT tox 15µM, KB-V1 cytotox 1µM
COCCNC(=O)CN1C(=O)c2cccnc2Sc2ccccc21	none (no result: SW480 rerep, MCF10A rereplic, HT1080 IDH1KD tx, HT1080-NT tox)
Cn1cc([N+](=O)[O-])c(C(=O)Nc2nccs2)n1	SW480 rerep inconclusive, MCF10A rereplic 4.61µM, HT1080 IDH1KD tx inconclusive, HT1080-NT tox inconclusive
COc1ccc(CN(C)C(=O)C23CC4CC(CC(C4)C2)C3)c(OC)c1	SW480 rerep inconclusive, MCF10A rereplic 13µM, KB-3-1 tox inconclusive, KB-V1 cytotox inconclusive
CCN(CC)C1=CC(=[N+]2CCCC2)CC(C)(C)C1	HT1080 IDH1KD tx inconclusive, KB-3-1 tox inconclusive, HT1080-NT tox inconclusive
COCCn1c(C)cc(C(=O)CN2C(=O)NC3(CCCCCCC3)C2=O)c1C	SW480 rerep inconclusive, MCF10A rereplic 12µM
O=S(=O)(NCC(c1ccco1)N1CCN(c2ccc(F)cc2)CC1)c1ccc(F)cc1 (stereo not given)	KB-V1 cytotox 15µM
Cc1cccc(N(CC(=O)NCCSCc2ccccc2)S(=O)(=O)c2ccccc2)c1C	none (no result: SW480 rerep, MCF10A rereplic, HT1080 IDH1KD tx, HT1080-NT tox)
CC(=O)Nc1ccc(-c2ccnc3c2CC(C(=O)Nc2cccc(C(F)(F)F)c2)O3)cc1 (stereo not given)	HT1080 IDH1KD tx 16µM, KB-3-1 tox inconclusive, HT1080-NT tox inconclusive, KB-V1 cytotox 23µM (no result: SW480 rerep, MCF10A rereplic)
Cc1ccc(S(=O)(=O)n2nc(C)c(S(=O)(=O)N3CCC(C)CC3)c2C)cc1	none (no result: SW480 rerep, MCF10A rereplic, HT1080 IDH1KD tx, HT1080-NT tox)
Cc1ccc2[nH]c3c(NCc4ccco4)ncnc3c2c1	MCF10A rereplic inconclusive, KB-3-1 tox 13µM, KB-V1 cytotox 18µM
COC(=O)C1=CN(c2ccc(OC)cc2)C=C(C(=O)OC)C1c1cccc(F)c1	none
Cc1cccc(NC(=O)c2oc(=O)c3ccccc3c2-c2ccccc2)c1C	SW480 rerep inconclusive, MCF10A rereplic inconclusive, HT1080 IDH1KD tx inconclusive, KB-V1 cytotox 10µM
CSc1ccc(CCNC(=O)c2c(C)oc3ncn(C)c(=O)c23)cc1	none (no result: SW480 rerep, MCF10A rereplic, HT1080 IDH1KD tx, HT1080-NT tox)
COc1ccc(N(CC(=O)Nc2cccc(C(=O)O)c2)S(=O)(=O)c2c(C)noc2C)cc1	none
COc1ccc(-c2c(C#N)c(SCC(=O)Nc3ccc(C)c(C)c3)nc(C)c2C(=O)Nc2ccccc2)cc1OC	none (no result: SW480 rerep, MCF10A rereplic, HT1080 IDH1KD tx, HT1080-NT tox)
O=C(c1c[nH]c(C(=O)N2CCN(c3ccccc3F)CC2)c1)c1cccc(Cl)c1Cl	SW480 rerep inconclusive, MCF10A rereplic 3.66µM, HT1080 IDH1KD tx inconclusive, KB-3-1 tox inconclusive, HT1080-NT tox 9.2µM, KB-V1 cytotox 20.6µM
O=C(CCCN1C(=O)/C(=C\c2ccccc2)SC1=S)Nc1ccc(C(=O)O)cc1	KB-V1 cytotox inconclusive
Cc1cccc(Cn2c(SCc3ccc(C(=O)NCCc4ccccc4)cc3)nc3cccnc32)c1	KB-3-1 tox inconclusive, KB-V1 cytotox 18µM (no result: SW480 rerep, MCF10A rereplic, HT1080 IDH1KD tx, HT1080-NT tox)
COC(=O)c1cc(NC(=O)Cn2nc(-c3ccc(C)c(C)c3)ccc2=O)cc(C(=O)OC)c1	none (no result: SW480 rerep, MCF10A rereplic, HT1080 IDH1KD tx, HT1080-NT tox)
